Data from ChEMBL document CHEMBL4513216, “Probing the Open Global Health Chemical Diversity Library for Multistage-Active Starting Points for Next-Generation Antimalarials” (ACS Infect Dis, 2020).
Hit rate of the full screen: of about 69,000 compounds, about 8,600 (12%) showed an effect of 50% or more. Many of the other results were omitted from the sample, so strong results are more common in it than they were.

System: Plasmodium berghei
Test: Screen against P. berghei liver stage (PbLuc), transformed with Luciferase, at 10uM
Format: functional, HepG2
Details: tested at 10 uM

SMILES	INHIBITION [%]
Cc1cc(CN(Cc2ccccc2)C2CC2)on1	33.7
CC(C)(C)c1ncc(C(=O)NCCNS(C)(=O)=O)s1	-33.9
O=C(NCCN1C(=O)c2ccccc2C1=O)c1scnc1Cl	19.4
CN(C)C(=O)N1CCOCC2(CCN(c3ncccn3)C2)C1 (stereo unspecified)	-5.29
COc1ccc(C(=O)C2CCCN(Cc3cccc(F)c3)C2)c(OC)c1 (stereo unspecified)	76.9
CCN(CC)C(=O)c1ccc(CNc2cncc(-n3cccn3)n2)cc1	29.4
CCn1cncc1C1CC(=O)Nc2c1c(C)nn2-c1ccc(C)cc1 (stereo unspecified)	42
CCc1nnc(SCC(=O)N2C[C@H]3CC[C@@H](C2)N(CC=C(C)C)C3)[nH]1	26.7
CC(C)NC(=O)N1C[C@H](OCc2cccnc2)[C@H]2COC[C@H]21	-18.2
COc1cccc(C(C)Nc2ncnc3c2NC(=O)CN3)c1 (stereo unspecified)	45.8
COCCN1CCC2(C1)c1ccccc1S(=O)(=O)N2C (stereo unspecified)	40.5
CNC(=O)N1Cc2cc(F)ccc2C2(CCN(C)CC2)C1	21.6
Cc1nc[nH]c1CN1C[C@H]2CC[C@@H](C1)N(C(=O)CCn1cncn1)C2	40.2
Cc1nc(CNC2CC(=O)N(CCc3cccc(Cl)c3)C2)c[nH]1 (stereo unspecified)	43.4
NCc1cccc(-c2cccnc2C(=O)NCCN2CCOCC2)c1	25.8
O=C(c1ccccn1)N1CCC2(CC1)CN(c1cncnc1)C(=O)CO2	40.4
COCC(=O)Nc1ccc(Oc2ccsc2C(=O)O)cc1	49.1
O=C(c1cc(=O)n(-c2ccccc2)[nH]1)N1CCOC(C(F)(F)F)C1 (stereo unspecified)	63.6
NC(=O)NC(=O)CNc1cccc(C(=O)c2ccccc2)c1	0.0459
Cc1cnn(CC2CCCN2C(=O)c2ccc3c(c2)nnn3C)c1 (stereo unspecified)	23.2
O=C1CCC2(CCOC2)CN1Cc1nc2ccc(Cl)cc2[nH]1 (stereo unspecified)	27.9
CCOC(=O)C1CCN(Cc2csc(C(C)(C)C)n2)CC1	-13.3
Cc1ccc(OCCNC(=O)C(C)n2cncn2)cc1 (stereo unspecified)	8.47
Fc1cc(CN2CCCC2Cn2cncn2)c2ncccc2c1 (stereo unspecified)	11.8

SMILES	INHIBITION [%]
O=C(NCc1ccco1)N1CCC(n2cc(-c3ccccn3)nn2)CC1	65.6
O=C(NC1CCCCC1)N1CCC(n2cc(-c3ccccn3)nn2)CC1	83.5
COc1ccc(CN(Cc2cc(C)no2)C2CC2)cc1	92.2
NC(=O)CN1CCCC(C(=O)N2CCC(Oc3ncccn3)CC2)C1 (stereo unspecified)	27.6
COC(C)c1cccc(NCc2cccs2)c1 (stereo unspecified)	50.1
CC(C)CCN1C[C@H]2CCN(C(=O)NC3CCCC3)CC[C@H]2S1(=O)=O	37.1
Cc1cnc(N2CCC3(CC2)CN(Cc2cccs2)CCO3)nc1	58.3
CC[S+](CC)[c-]1c(=O)[nH]c(=O)n(CCc2ccc(F)cc2)c1=O	-17.6
Fc1ccccc1Cc1noc(CN2CC[C@@H]3CCCC[C@H]3C2)n1	38.4
CCC(CC)C(O)CNC(=O)Nc1cccc(-c2nccn2C)c1 (stereo unspecified)	50.8
CCC(CC)(CNC(=O)OC(C)(C)C)NC(=O)c1cnccn1	67.4
c1cnn(CC2CCCN2c2ncnc3c2CCC3)c1 (stereo unspecified)	59.7
CC(C)n1c(C(=O)N2CCCC2)nc2c1CCN(C)C2	9.79
COCCNC(=O)[C@H]1CN(Cc2sccc2C)C[C@H]2OCC[C@@H]12	-4.88
O=C(c1ccccc1)N1CCOC2(CCN(Cc3cccs3)CC2)C1	-11
Cc1ccc(S(=O)(=O)NCc2cccc(C(=O)N3CCCC3)c2)cc1F	-51.5
Cc1ccc(C(=O)N2CCc3c(CNc4ncccn4)cncc3C2)o1	-66.6
O=C(O)c1c(-c2ccncc2)ncc2c1CCN(C1CCOC1)C2 (stereo unspecified)	-12.4
Cn1c(=O)n(C)c2cc(NS(=O)(=O)Cc3cccc(F)c3)ccc21	18.6
CC(C)n1ccc2cc(C(=O)Nc3nc[nH]n3)ccc21	-22.4
Cc1ccc(S(=O)(=O)Nc2c(C)nn(C)c2C)cc1C	45.7
Cc1[nH]/c(=N\C(=O)c2csc(NC3CC3)n2)sc1C	77.9
COC(=O)c1sccc1S(=O)(=O)N1CCC(Oc2cnccn2)CC1	53.7
CN(C)S(=O)(=O)NCC1(c2ccccc2Br)CC1	46.6

SMILES	INHIBITION [%]
Cc1nn(CCNC(=O)c2cc(C3CC3)[nH]n2)c(C)c1Cl	-28
CCN(CCNC(=O)c1cccnc1OCCOC)C1CC1	34.7
Cc1cnn(C2CN(CCOc3cccc(C#N)c3)C2)c1	69.9
COc1ccc(C(=O)C2CCCN(Cc3ccccc3O)C2)c(OC)c1 (stereo unspecified)	-20.5
CN1CCC(NC(=O)Cc2csc(C(C)(C)C)n2)CC1	47.2
Cc1cnn(CCC(=O)N2CCCC(c3ccn[nH]3)C2)c1 (stereo unspecified)	-19.4
CCN1CCN(S(=O)(=O)c2ccc(Cc3cc(C)n[nH]c3=O)cc2)CC1	9.96
CN1[C@H](CN2CCCC2)C[C@@H]2CN(C(=O)c3cnccn3)CC[C@@H]21	18.6
CCC(O)CN1CCN(C(=O)CN(C)c2ccc(Cl)cn2)CC1 (stereo unspecified)	3.03
Cc1cnc(CN2CCCC(c3cc(C)[nH]n3)C2)cn1 (stereo unspecified)	35.9
CC(=O)N[C@@H]1CN(C(=O)c2cccc(C)c2)C[C@H]1O	0.19
CC(C)c1noc(CCCC(=O)N2CCN(Cc3ccccn3)CC2)n1	40
CC1c2ncc(CNC(=O)C3CC3)n2CCN1Cc1cccnc1 (stereo unspecified)	-5.31
CNc1nc(CNC(=O)Nc2cccc(Cl)c2Cl)cs1	-15.467
CCN(CC)c1ncc(Cl)c(C(=O)NC2CCC(O)CC2)n1 (stereo unspecified)	60.1
Cc1nn(C)c(C)c1C1CCCN1c1ncnc2sccc12 (stereo unspecified)	70.5
O=C(NCc1cccs1)[C@H]1CC[C@@H]2[C@@H](CCN2C2CCC2)O1	-4.88
CN(Cc1ccc(F)cc1)C(=O)Cn1nc(-c2ccc(F)cc2)oc1=O	1.58
O=C(c1ccc(S(=O)(=O)NCCc2ccccn2)cc1)N1CCCC1	30.3
CCCN1CCCC1Cn1nc(C)cc1C (stereo unspecified)	34.35
CC(=O)NCC1CN(c2ccc3c(Cl)ccnc3c2F)CCO1 (stereo unspecified)	23.8
COCC1CN(C(=O)Nc2ccc(Cl)cc2Cl)CCO1 (stereo unspecified)	6.85
Cc1ccc(NC2CCN(C(=O)Cc3c(C)noc3C)CC2)nn1	28.38
